From PubChem BioAssay (EPA / NIEHS) come the findings set out here.

For experiment [1], the target named is Myc proto-oncogene protein (Homo sapiens) (UniProt P01106). In words: ATG_Myc_CIS: Attagene CIS-FACTORIAL HepG2 Assay for human Myelocytomatosis (Myc) Proto-Oncogene Transcription Factor (AID 2282990). To be noted: HepG2, Attagene cis-reporter transcription factor activity; actives raise or lower the signal. The procedure, abridged: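 Read-out: fluorescent reporter mRNA fragments resolved by capillary electrophoresis after RT-PCR. Human HepG2 liver cells carried transfected cis-element reporter units and were dosed for 24 h. Gain or loss of signal fitted relative to DMSO baseline.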
Chain of Myc proto-oncogene protein (Homo sapiens) (P01106 whole entry, looked up, the tested form may be a part): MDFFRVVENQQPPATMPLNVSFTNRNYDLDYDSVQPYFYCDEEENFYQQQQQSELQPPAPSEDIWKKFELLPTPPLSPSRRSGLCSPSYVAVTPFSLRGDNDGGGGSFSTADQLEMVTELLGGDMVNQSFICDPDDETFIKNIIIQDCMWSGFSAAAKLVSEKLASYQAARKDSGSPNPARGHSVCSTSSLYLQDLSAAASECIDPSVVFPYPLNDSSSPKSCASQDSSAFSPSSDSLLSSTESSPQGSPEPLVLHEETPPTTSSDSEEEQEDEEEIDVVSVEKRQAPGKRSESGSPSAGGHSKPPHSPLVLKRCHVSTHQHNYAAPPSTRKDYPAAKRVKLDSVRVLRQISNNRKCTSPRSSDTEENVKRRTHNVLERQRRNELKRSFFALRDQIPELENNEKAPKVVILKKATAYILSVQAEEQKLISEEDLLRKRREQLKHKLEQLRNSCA

Experiment [2] can be described thus: ATG_NF_kB_CIS: Attagene CIS-FACTORIAL HepG2 Assay for human Nuclear Factor Kappa B (NF-kB) (AID 2282991). To be noted: HepG2 Attagene cis-factorial NF-kB reporter mRNA; actives raise or lower the signal. The procedure, abridged: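 Read-out: reporter transcript levels quantified by RT-PCR plus capillary electrophoresis of 6-FAM-labelled, HpaI-cut fragments. Transfected HepG2 cells, 24 h compound exposure, endogenous NF-kB-driven cis element; gain or loss scored versus DMSO.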

Experiment [3] in a line: ATG_NRF2_ARE_CIS: Attagene CIS-FACTORIAL HepG2 Assay for human Nuclear Factor Erythroid 2 Related Factor 2 (NFR2) response to Antioxidant Response Elements (ARE) (AID 2282992). To be noted: HepG2 Attagene ARE/NRF2 reporter, transcription factor activity; actives raise or lower the signal. The procedure, abridged:
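Endogenous transcription factor activity in human liver HepG2 cells is tracked via a cis-element-driven reporter within a multiplexed set. mRNA induction is read by RT-PCR and capillary electrophoresis after 24 h, with DMSO as baseline.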

A short description of experiment [4]: ATG_Oct_MLP_CIS: Attagene CIS-FACTORIAL HepG2 Assay for human Octamer-Binding Transcription Factor (Oct) (AID 2282993). To be noted: HepG2 Attagene cis-factorial Oct reporter, mRNA; actives raise or lower the signal. The procedure, abridged: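 Cells of the HepG2 line express promoter-controlled reporter sequences whose mRNA levels, after 24 h treatment, are measured by RT-PCR and capillary electrophoresis. Increases and decreases are scored relative to DMSO.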

Experiment [5] in a line: BSK_3C_TissueFactor: BioMAP Diversity Plus: 3C Assay for Tissue Factor Biomarker Activity (AID 2282997). To be noted: BioMAP 3C HUVEC, tissue factor biomarker readout; actives raise or lower the signal. The procedure, abridged: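 Tissue factor on primary human umbilical vein endothelium was read by ELISA 24 h after dosing, gain or loss relative to DMSO. Cytotoxicity ran alongside via SRB (0.1%, TCA-fixed, 560 nm).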

The nature of experiment [6]: BSK_3C_uPAR: BioMAP Diversity Plus: 3C Assay for Urokinase-type plasminogen activator receptor (uPAR) Biomarker Activity (AID 2282998). Particulars: BioMAP 3C HUVEC, uPAR biomarker ELISA; actives raise or lower the signal. The procedure, abridged:
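Endothelial primary cells of human umbilical vein origin received test chemical; 24 h later uPAR was assayed by ELISA. Fitting was bidirectional, DMSO as negative control.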

Experiment [7] in a line: BSK_3C_VCAM1: BioMAP Diversity Plus: 3C Assay for Vascular cell adhesion molecule 1 (VCAM1) Biomarker Activity (AID 2282999). To be noted: BioMAP 3C HUVEC, VCAM1 ELISA, cytokine-stimulated; actives raise or lower the signal. The procedure, abridged:
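HUVEC primary cells, 24 h compound exposure; VCAM-1 by ELISA; gain/loss of signal fitted bidirectionally vs DMSO baseline.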

Experiment [8] in a line: BSK_4H_Eotaxin3: BioMAP Diversity Plus: 4H Assay for Eotaxin 3 Biomarker Activity (AID 2283000).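 Note: CCL26 protein level quantified by ELISA in parallel with SRB cytotoxicity check.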 Particulars: primary human endothelial cells (HUVEC); actives raise or lower the signal. The procedure, abridged:
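Human umbilical vein endothelial cells (BSK_4H system) dosed with test chemical; Eotaxin-3 (CCL26) measured by ELISA 24 h after dosing. Bidirectional curve fitting relative to DMSO negative control as baseline.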

The target in experiment [9] is human Peroxisome Proliferator-activated Receptor alpha (PPARa), PPARA (gene 5465) (UniProt Q07869). In words: ATG_PPARa_TRANS: Attagene TRANS-FACTORIAL HepG2 Assay for human Peroxisome Proliferator-activated Receptor alpha (PPARa) (AID 2283001; active = hit-call score of the fitted dose curve at least 0.9, where 1 is the maximum). The procedure, abridged:
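Transient HepG2 transfection, GAL4-UAS reporters, NR-Gal4 chimeras; 24 h compound exposure. Readout: reporter transcripts by RT-PCR, 6-FAM primer extension, HpaI digest, capillary electrophoresis. Positive direction vs DMSO baseline.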

Read-out in experiment [10]: Intercellular Adhesion Molecule 1 (ICAM1), ICAM1 (gene 3383)
In words: BSK_3C_ICAM1: BioMAP Diversity Plus: 3C Assay for Intercellular Adhesion Molecule 1 (ICAM1) Biomarker Activity (AID 2283003). To be noted: primary human endothelial cells (HUVEC); actives raise or lower the signal. The procedure, abridged: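 Using DMSO as baseline, bidirectional curve fitting was applied to ICAM-1 ELISA signals from HUVEC in the 3C system, measured 24 h after compound addition.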

Experiment [11] in a line: BSK_3C_Proliferation: Cell Proliferation Assessment in the BioMAP Diversity Plus: 3C Assay (AID 2283006).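 For AC50: potency may reflect either rise or fall in cell number versus DMSO.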 To be noted: primary human endothelial cells (HUVEC). The procedure, abridged: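 Measured here: sulforhodamine B (0.1%) staining of TCA-fixed sub-confluent umbilical vein endothelial cultures 48 h post-dosing, absorbance 560 nm. DMSO served as negative control and baseline; both signal gain and loss were modelled.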

In experiment [12] the target is Nuclear receptor subfamily 1 group I member 2 (Homo sapiens) (UniProt O75469). In words: ATG_PXR_TRANS: Attagene TRANS-FACTORIAL HepG2 Assay for human Pregnane X Receptor (PXR) (AID 2283008; active = hit-call score of the fitted dose curve at least 0.9, where 1 is the maximum). The procedure, abridged:
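HepG2 transfected (FuGene 6) with GAL4-UAS reporter units + PXR-Gal4 chimera; dosed 24 h. Total RNA → oligo(dT) RT → PCR → 6-FAM primer extension → HpaI cut → CE. Gain-of-signal vs DMSO.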

The target of experiment [13] is human RAR-related Orphan Receptor beta (RORb), RORB (gene 6096) (UniProt Q92753). In words: ATG_RORb_TRANS: Attagene TRANS-FACTORIAL HepG2 Assay for human RAR-related Orphan Receptor beta (RORb) (AID 2283010; active = hit-call score of the fitted dose curve at least 0.9, where 1 is the maximum). The procedure, abridged: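 Multiplexed transcription-factor reporter assay: HepG2 cells transiently carrying NR-Gal4/GAL4-UAS constructs, 24 h treatment, mRNA quantified by RT-PCR plus capillary electrophoresis fluorescence; activity scored as induction over DMSO.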
Chain of human RAR-related Orphan Receptor beta (RORb), RORB (gene 6096) (Q92753 whole entry, looked up, the tested form may be a part): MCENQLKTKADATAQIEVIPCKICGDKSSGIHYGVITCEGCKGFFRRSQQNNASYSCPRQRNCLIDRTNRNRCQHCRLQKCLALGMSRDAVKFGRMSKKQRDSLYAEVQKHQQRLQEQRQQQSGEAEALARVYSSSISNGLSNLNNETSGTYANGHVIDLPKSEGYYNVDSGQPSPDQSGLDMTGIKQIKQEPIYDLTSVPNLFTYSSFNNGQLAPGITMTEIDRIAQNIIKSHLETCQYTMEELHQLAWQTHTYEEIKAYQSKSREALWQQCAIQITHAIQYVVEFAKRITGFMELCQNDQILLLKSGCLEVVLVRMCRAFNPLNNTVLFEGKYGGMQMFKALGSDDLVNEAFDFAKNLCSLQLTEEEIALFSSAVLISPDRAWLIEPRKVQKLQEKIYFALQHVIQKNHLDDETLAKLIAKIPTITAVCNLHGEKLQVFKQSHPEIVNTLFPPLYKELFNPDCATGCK

Experiment [14] has as its target Peroxisome proliferator-activated receptor gamma (Homo sapiens) (UniProt P37231). In words: ATG_PPARg_TRANS: Attagene TRANS-FACTORIAL HepG2 Assay for human Peroxisome Proliferator-activated Receptor-gamma (PPARg) (AID 2283007; active = hit-call score of the fitted dose curve at least 0.9, where 1 is the maximum). The procedure, abridged: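 Read-out: reporter mRNA induction, detected by fluorescence after RT-PCR and capillary electrophoresis. Transiently transfected human HepG2 liver cells carrying a chimeric NR-Gal4 construct were dosed for 24 h; activity was fitted upward relative to DMSO.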

The target of experiment [15] is human RAR-related Orphan Receptor gamma (RORg), RORC (gene 6097) (UniProt P51449). In words: ATG_RORg_TRANS: Attagene TRANS-FACTORIAL HepG2 Assay for human RAR-related Orphan Receptor gamma (RORg) (AID 2283011; active = hit-call score of the fitted dose curve at least 0.9, where 1 is the maximum). The procedure, abridged:
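Reporter transcripts from a transfected RORg-GAL4 chimera in HepG2 cells were quantified 24 h after dosing by RT-PCR, 6-FAM labelling, HpaI digestion and capillary electrophoresis; increases over DMSO baseline were fitted.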

In experiment [16] the target is human Retinoic Acid Receptor gamma (RARg), RARG (gene 5916) (UniProt P13631). In words: ATG_RARg_TRANS: Attagene TRANS-FACTORIAL HepG2 Assay for human Retinoic Acid Receptor gamma (RARg) (AID 2283009; active = hit-call score of the fitted dose curve at least 0.9, where 1 is the maximum). The procedure, abridged: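 Gain-of-signal relative to DMSO is reported from fluorescent capillary electrophoresis of RT-PCR reporter products. These came from HepG2 cells expressing transfected RARg-GAL4 chimeras with UAS reporters, harvested 24 h after dosing.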
Chain of human Retinoic Acid Receptor gamma (RARg), RARG (gene 5916) (P13631 whole entry, looked up, the tested form may be a part): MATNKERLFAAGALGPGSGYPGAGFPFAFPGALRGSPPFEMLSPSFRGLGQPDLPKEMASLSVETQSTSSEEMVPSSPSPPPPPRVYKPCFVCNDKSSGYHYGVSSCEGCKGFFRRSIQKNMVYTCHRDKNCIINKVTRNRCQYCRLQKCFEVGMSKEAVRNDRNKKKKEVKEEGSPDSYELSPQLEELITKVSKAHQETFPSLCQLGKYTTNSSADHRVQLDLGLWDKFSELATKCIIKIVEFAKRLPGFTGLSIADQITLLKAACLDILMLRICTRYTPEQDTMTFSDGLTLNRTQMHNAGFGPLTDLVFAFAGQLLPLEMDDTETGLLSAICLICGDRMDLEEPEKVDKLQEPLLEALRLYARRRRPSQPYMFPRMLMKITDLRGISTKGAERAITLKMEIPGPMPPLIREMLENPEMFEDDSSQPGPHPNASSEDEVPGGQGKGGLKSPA

SMILES strings stand for the structures. Records with an inconclusive call do not appear. The source holds several records for some structures; these can differ, active in one and inactive in another. The source made the active and inactive calls. Rule for the calls, unless noted: active = hit-call score of the fitted dose curve at least 0.9, where 1 is the maximum; inactive = score below 0.9.

Chain of human RAR-related Orphan Receptor gamma (RORg), RORC (gene 6097) (P51449 whole entry, looked up, the tested form may be a part): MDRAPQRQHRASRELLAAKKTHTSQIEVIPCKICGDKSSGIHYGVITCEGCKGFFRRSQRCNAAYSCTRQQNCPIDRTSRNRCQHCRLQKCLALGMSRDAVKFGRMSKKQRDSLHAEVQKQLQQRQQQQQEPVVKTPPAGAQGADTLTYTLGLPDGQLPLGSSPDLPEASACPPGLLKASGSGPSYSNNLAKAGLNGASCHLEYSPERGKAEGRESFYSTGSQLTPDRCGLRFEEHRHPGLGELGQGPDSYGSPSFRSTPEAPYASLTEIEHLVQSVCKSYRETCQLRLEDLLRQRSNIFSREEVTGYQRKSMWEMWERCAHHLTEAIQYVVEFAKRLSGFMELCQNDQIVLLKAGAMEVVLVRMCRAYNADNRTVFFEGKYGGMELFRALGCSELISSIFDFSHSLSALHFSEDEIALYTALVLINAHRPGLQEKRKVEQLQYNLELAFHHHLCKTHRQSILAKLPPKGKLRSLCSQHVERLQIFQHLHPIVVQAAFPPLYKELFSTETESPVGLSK
Chain of Nuclear receptor subfamily 1 group I member 2 (Homo sapiens) (O75469 whole entry, looked up, the tested form may be a part): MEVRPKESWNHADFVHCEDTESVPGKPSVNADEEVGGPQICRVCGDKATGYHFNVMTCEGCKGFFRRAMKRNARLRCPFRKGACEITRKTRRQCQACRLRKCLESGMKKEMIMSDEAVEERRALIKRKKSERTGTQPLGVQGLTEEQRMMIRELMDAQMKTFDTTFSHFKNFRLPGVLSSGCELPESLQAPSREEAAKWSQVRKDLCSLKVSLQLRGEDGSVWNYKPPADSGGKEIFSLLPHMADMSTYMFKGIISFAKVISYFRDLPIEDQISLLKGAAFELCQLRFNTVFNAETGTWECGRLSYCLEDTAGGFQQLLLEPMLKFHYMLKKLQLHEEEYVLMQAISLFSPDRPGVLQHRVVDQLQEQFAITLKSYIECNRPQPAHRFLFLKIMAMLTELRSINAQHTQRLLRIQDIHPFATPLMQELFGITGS
Chain of human Peroxisome Proliferator-activated Receptor alpha (PPARa), PPARA (gene 5465) (Q07869 whole entry, looked up, the tested form may be a part): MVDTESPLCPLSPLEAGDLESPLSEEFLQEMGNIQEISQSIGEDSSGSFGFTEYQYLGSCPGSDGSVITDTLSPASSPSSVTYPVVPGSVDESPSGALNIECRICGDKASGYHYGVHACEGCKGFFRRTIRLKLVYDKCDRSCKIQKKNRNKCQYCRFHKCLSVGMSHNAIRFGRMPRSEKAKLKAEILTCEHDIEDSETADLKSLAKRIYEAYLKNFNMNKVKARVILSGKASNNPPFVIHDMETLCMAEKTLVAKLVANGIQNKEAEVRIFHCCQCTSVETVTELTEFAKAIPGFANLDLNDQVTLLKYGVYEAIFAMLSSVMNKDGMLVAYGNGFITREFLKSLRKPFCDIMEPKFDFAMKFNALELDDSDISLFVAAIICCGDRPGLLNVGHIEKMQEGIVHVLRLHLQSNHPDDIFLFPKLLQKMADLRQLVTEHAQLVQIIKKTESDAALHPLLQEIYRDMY
Chain of Peroxisome proliferator-activated receptor gamma (Homo sapiens) (P37231 whole entry, looked up, the tested form may be a part): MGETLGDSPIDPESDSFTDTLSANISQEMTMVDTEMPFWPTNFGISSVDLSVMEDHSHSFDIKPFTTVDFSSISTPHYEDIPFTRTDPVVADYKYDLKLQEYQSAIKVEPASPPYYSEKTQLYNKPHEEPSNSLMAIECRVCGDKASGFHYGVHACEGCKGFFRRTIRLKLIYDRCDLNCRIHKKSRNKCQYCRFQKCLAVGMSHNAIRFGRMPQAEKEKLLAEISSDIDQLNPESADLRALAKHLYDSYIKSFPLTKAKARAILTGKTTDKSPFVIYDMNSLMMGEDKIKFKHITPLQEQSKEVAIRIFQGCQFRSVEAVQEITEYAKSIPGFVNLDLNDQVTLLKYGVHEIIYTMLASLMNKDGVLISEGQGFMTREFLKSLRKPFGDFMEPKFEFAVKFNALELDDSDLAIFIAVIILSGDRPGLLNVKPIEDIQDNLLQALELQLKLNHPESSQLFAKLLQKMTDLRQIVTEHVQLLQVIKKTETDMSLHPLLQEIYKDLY

With `CCCCCCCC(=O)OC`, the compound was called inactive in experiment [1], in experiment [2], in [3], in experiment [4], in [5] and in experiment [6]. Besides, the result in [7], in experiment [8], in experiment [9], in [10], in [11] and in experiment [12] was inactive.
As for `COC(=O)CCCC(=O)OC`, the call in experiment [1], in [2], in [3], in experiment [4], in experiment [5] and in experiment [6] was inactive. Besides, the result in [7], in experiment [8], in experiment [10], in experiment [11] and in experiment [13] was inactive.
On to `CSc1ccc(Oc2ccc(S(N)(=O)=O)cc2CN(C)C)cc1C`, for which the compound was classed as inactive in experiment [1], in experiment [2], in [3], in experiment [5], in experiment [6] and in experiment [7]. In addition, the outcome in experiment [8], in experiment [10], in experiment [14] and in experiment [15] was inactive. Besides, the AC50 is 33 µM (active) in [4], 20 µM (active) in experiment [11] and 2.31 µM (active) in [12].
For `CC(=O)CC(c1ccccc1)c1c(O)c2ccccc2oc1=O` (stereo unspecified), the compound was classed as inactive in experiment [1], in experiment [3], in experiment [4], in experiment [5], in experiment [6] and in [7]. In addition, the outcome in [8], in experiment [9], in experiment [10], in [11], in experiment [12] and in experiment [13] was inactive. In experiment [15], the call was inactive. Also, the AC50 in [3] was 27 µM (active).
For the compound `COC(=O)CCC(=O)OC`, the compound was called inactive in experiment [1], in experiment [2], in [3], in experiment [4], in [5] and in [6]. Moreover, the outcome in [7], in experiment [8], in [10], in experiment [11] and in [12] was inactive.
For `O=C(O)CN(CC(=O)O)CC(=O)O`, the compound was called inactive in [1], in [2], in [3], in [4], in experiment [5] and in experiment [6]. Also, the outcome in experiment [7], in experiment [8], in experiment [9], in experiment [10], in experiment [11] and in [16] was inactive. Further, the result in experiment [15] was inactive.
Regarding `C=CCCCCCCCCCCCC`, the outcome in experiment [1], in [2], in [3], in experiment [4], in [5] and in experiment [6] was inactive. For the same compound, the outcome in [7], in experiment [8], in experiment [10], in [11], in [14] and in experiment [12] was inactive.
